Each structure is given as a SMILES string.

The subject of assay [1] is T1, DRAK2.
T1 construct: gene STK17B

The test system of assay [2] is T2, DRAK1.
T2 construct: gene STK17A
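Also: kd values determined as follow-up on hits from a single-replicate KINOMEscan panel screen.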

What is called Kd is a measure of binding affinity in units of concentration. Low readings indicate tighter binding, high ones weaker binding. Regarding `CSc1ccc(-c2cc3ncnc(SCC(=O)O)c3s2)cc1`, in assay [1], binding was characterised by a dissociation constant (Kd) of 3.8 nM. As to `O=C(O)COc1ncnc2cc(-c3ccc4[nH]ncc4c3)sc12`, the Kd is 250 nM in assay [2] and 30 nM in assay [1].

The values are drawn from PMC5540273 (PLoS ONE, 2017).
